# TDP1 block – blocks human tyrosyl-DNA phosphodiesterase 1; Potency, µM (highest dose often 130 µM), without a hit: top-dose activity change, negative = inhibition, usual class: inhibitors; recombinant TDP1, AlphaScreen DNA substrate cleavage; Q9NUW8; 350,000 tested, 0.28% active; further: on the % scale 0 is the no-effect control and ±100 the full control effect; nearly all actives have a fitted effect of over 40% in size
# Target sequence (Q9NUW8 whole entry, looked up): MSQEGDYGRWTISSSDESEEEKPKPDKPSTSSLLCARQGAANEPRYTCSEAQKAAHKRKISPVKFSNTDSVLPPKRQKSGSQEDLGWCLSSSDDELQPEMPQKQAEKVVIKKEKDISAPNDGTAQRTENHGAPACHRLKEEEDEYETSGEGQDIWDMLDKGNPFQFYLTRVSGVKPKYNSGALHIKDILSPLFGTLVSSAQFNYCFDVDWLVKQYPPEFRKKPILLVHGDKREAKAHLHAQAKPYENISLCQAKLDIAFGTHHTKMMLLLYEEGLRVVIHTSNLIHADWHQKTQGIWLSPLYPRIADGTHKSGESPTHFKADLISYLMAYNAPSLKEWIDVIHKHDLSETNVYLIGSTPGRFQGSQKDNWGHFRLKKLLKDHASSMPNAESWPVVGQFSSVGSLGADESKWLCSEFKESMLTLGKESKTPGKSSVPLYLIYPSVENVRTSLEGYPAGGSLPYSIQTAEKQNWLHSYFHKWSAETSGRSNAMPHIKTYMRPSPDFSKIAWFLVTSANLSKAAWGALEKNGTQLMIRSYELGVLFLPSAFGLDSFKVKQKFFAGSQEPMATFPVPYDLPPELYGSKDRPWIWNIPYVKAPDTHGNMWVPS
#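 E. coli-derived human Tdp1, 1 nM final. Cpd preinc 15 min RT; substrate 15 nM final, 5 min RT; AS bead mix 10 ug/ml final, 10 min RT. Signal loss = tyrosine-FITC cleavage. No-enzyme wells = max signal.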
# HP1b binding inh – blocks HP1-beta chromodomain binding to methylated histone tails. AlphaScreen HP1-beta / biotin-H3K9me3 peptide binding. Potency, µM (series often up to 114 µM), for the others: at the top dose activity change, negative = inhibition, most hits filed as inhibitors. 390,000 tested, 0.56% active; further: nearly all actives have a fitted effect of over 70% in size
#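 Compound inhibition of the preformed complex between 50 nM HP1-beta and 50 nM biotinylated H3K9me3 peptide was read by AlphaScreen. Buffer was PBS pH 7.4 with 0.01% Tween-20. Incubations ran 30 min at room temperature, with 10 ug/mL donor/acceptor beads.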
# G9a block – G9a (human) methyltransferase inhibition; Q96KQ7; G9a H3K9 monomethylation, AlphaScreen, 2 h; Potency, µM (highest dose often 102 µM), inactives show top-dose activity, negative = inhibition, actives largely listed as inhibitors; 350,000 tested, 8.8% active; AID 504332; further: on the % scale 0 is the no-effect control and ±100 the full control effect; nearly all actives have a fitted effect of over 75% in size
#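 Methyltransferase reactions run at room temperature for 2 h (20 nM enzyme, 500 nM biotin-H3K9 peptide, 20 uM SAM) after a 15 min compound preincubation; product detected by AlphaScreen beads and anti-H3K9me1 antibody.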
# Sfp PPTase inh – inhibitors of Bacillus subtilis Sfp phosphopantetheinyl transferase | Q9F4F7 | Biochemical Sfp PPTase activity, qHTS | Potency, µM, inactives show largest response in the series, negative = inhibition, hits mostly inhibitors | 310,000 tested, 3.5% active;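 further: the enzyme is Sfp with the accession as filed and its product quenches rhodamine fluorescence; 0% = enzyme reaction without inhibitor and -100% = no enzyme wells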
#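 Sfp 15 nM + cpd, 15 min RT; start w/ rhodamine-CoA 5 uM, BHQ-2-YbbR 12.5 uM (final); 50 mM Hepes pH 7.6, 10 mM MgCl2, 0.01% NP-40, 0.01% BSA; read 525/598 nm at 0 and 30 min.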
# JMJD2A Tudor inh – JMJD2A Tudor domain (human) inhibition. O75164. AlphaScreen JMJD2A-Tudor / H3K4me3 peptide binding. Potency, µM (top dose mostly 114 µM), without a hit: at the top dose activity change, negative = inhibition, most hits filed as inhibitors. 390,000 tested, 4.4% active. AID 504339; further: on the % scale 0 is the no-effect control and ±100 the full control effect; nearly all actives have a fitted effect of over 50% in size
# BAZ2B inh – blocks human BAZ2B | Q9UIF8 | AlphaScreen BAZ2B-H3K14Ac peptide displacement | Potency, µM (titrated, usually from 114 µM), inactives show top-dose activity change, negative = inhibition, actives largely listed as inhibitors | 360,000 tested, 4.4% active; further: on the % scale 0 is the no-effect control and ±100 the full control effect; nearly all actives have a fitted effect of over 60% in size
#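 Compounds, titrated to a top concentration of 110 uM, were incubated 30 min at room temperature with preformed BAZ2B/acetyl-K14 H3 peptide complex (50 nM each). Proximity signal was measured by AlphaScreen after 20 min with beads.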
# * marks the source's active call; other numbers are inactive results; ? = inconclusive; . = no result shown; [ ] = dose if it differs, or a comment. A selection: hits, their analogues and other compounds. The true share with any hit is near 12%. The call rests on the fitted dose curve; in most records, active means well fitted curve in the direction sought with a large enough effect; inconclusive means small, poorly fitted or top-dose-only effect, or another doubt; inactive means no such curve, though single readings can be large; an effect the other way counts as inactive or inconclusive. Potency means the concentration at half of the fitted maximal effect.
SMILES,TDP1 block,HP1b binding inh,G9a block,Sfp PPTase inh,JMJD2A Tudor inh,BAZ2B inh
COc1ccccc1CNC(=O)/C=C/c1ccc(Br)o1,-9.8%,24.9%,28.2µM*,10µM*,-16.1%,?
O=C(NC1(C(F)(F)F)NC(=O)N(Cc2ccco2)C1=O)c1cccs1 (stereo unspecified),-4.1%,-9.6%,?,35.5µM*,-22.3%,-5.7%
CCOC(=O)C1=C(COC(=O)C(CC)Oc2ccccc2)NC(=O)NC1C (stereo unspecified),.,14.3%,-47.9%,.,-6.2%,-7.1%
O=C(Nc1ccc(Nc2ccccc2)cc1)c1ccccc1,.,13.9%,.,.,?,.
O=C1CCCC(O)=C1N=Nc1ccc(C(=O)O)cc1,2.24µM*,44.7µM*,8.91µM*,-4.3%,-11.8%[11.4 µM],22.4µM*
COc1ccc(-c2noc(=O)n2Cc2ccccc2F)cc1,.,48.4%,44.4%,7.4%,-1.3%,-3.0%
O=C(N/N=C/c1ccc(N2CCCCC2)o1)c1ccccc1[N+](=O)[O-],2.6%,-10.3%,11.2µM*,?,?,-8.6%
CCSc1nnc([C@@H]2CCCN2C(=O)OC(C)(C)C)o1,3.8%,30.3%,50.1µM*,-5.7%,-13.5%,12.1%
COc1ccccc1OCCCC(=O)Nc1nccs1,0.0%,42.5%,.,14.1%,-10.6%,3.5%
Fc1ccc(C2c3cccn3CCN2C(=S)Nc2cccc(Br)c2)cc1 (stereo unspecified),7.4%,5.2%,70.8µM*,5.5%,-20.3%,-33.1%
COc1ccc(CCNC(=O)c2cnc3sc(N4CCCCC4)nn3c2=O)cc1OC,2.6%,9.1%,-3.4%[59 µM],.,-0.6%,-7.4%
CC(=O)Nc1ccc(N2C(=O)CSC2c2ccc([N+](=O)[O-])cc2)cc1 (stereo unspecified),.,-16.2%,-3.6%,10.4%,-17.5%,-15.6%
Cc1ccc(-c2ccc(/C=N/N3C(=O)C4C5C=CC(CC5)C4C3=O)o2)c([N+](=O)[O-])c1 (stereo unspecified),9.3%,-18.8%,44.7µM*,4.4%,-32.0%,?
COc1ccc([N+](=O)[O-])cc1NC(=O)CC(c1ccccc1)c1ccccc1,1.8%,25.4%,3.8%[59 µM],2.7%,-11.5%,5.8%
Cn1c(=O)c2ccccc2n2c(CCl)nnc12,2.6%,25.7%,-7.7%,21.7%,-3.5%,-2.3%
C#CCOCCOCCOCCNc1nc(N2CCN(C(=O)C([C@@H](C)CC)n3cc(C(N)CC(C)C)nn3)CC2)nc(N2CCN(C(=O)[C@H](CCC(=O)O)n3cc(C(N)CC(C)C)nn3)CC2)n1 (stereo partly specified),3.8%,20.5%,-39.2%[12.7 µM],0.2%,79.4µM*,79.4µM*
CCOCCCNCc1cccc(OC)c1,0.0%,-52.1%,3.98µM*,-15.1%,3.55µM*,?
Cn1cnnc1SCC(=O)NCc1ccccc1,-2.7%,23.3%,1.2%[12.7 µM],0.2%,3.6%,-4.0%
O=C(O)CNC(=O)c1ccc(NS(=O)(=O)c2ccc3ccccc3c2)cc1,2.8%[0.0935 µM],16.6%,39.8µM*,2.1%,-16.1%,?
CN1CCN(CCCNC(=O)CCN2C(=O)COc3ccccc32)CC1,0.9%,24.9%,16.4%,12.4%,-12.5%,-12.3%
CCN(Cc1cnn(C)c1)C(=O)c1cc(COc2ccc(F)cc2F)on1,1.2%,41.8%,6.9%[59 µM],-4.1%,1.1%,2.8%
Cc1ccccc1-n1c(Cn2c(=O)sc3ccccc32)nnc1SCC(=O)Nc1nccs1,-2.6%,51.6%,-4.5%[59 µM],13.2%,2.1%,3.1%
COc1cccc2cc(C(=O)C3=C(O)C(=O)N(CCN4CCOCC4)C3c3ccc(C)o3)oc12 (stereo unspecified),5.0%,26.6%,31.6µM*,-15.0%,-15.8%,?
Fc1ccc(CCN2CCN=C2Nc2ccccc2)cc1,0.9%,49.2%,-3.9%[2.33 µM],.,-18.3%,1.4%
COc1ccc2c(c1)CC/C(=C\C=C\c1ccccc1OC)C2=O,-0.4%[56.1 µM],16.2%,7.94µM*,25.1µM*,-14.9%,8.2%
O=C(COC(=O)c1cc([N+](=O)[O-])ccc1N1CCOCC1)NC1CCCCC1,-7.2%[0.505 µM],8.6%,-25.5%,.,-17.9%,6.1%
O=C(CCCCl)N1CCc2[nH]c3ccccc3c2C1,5.1%,3.9%,6.0%[0.501 µM],.,-18.6%,-2.6%
CCCCC(=O)Nc1ccc(C(=O)NCCN2CCOCC2)cc1,.,46.8%,.,9.2%,10.3%,-4.6%
Cc1ccc(C)c(S(=O)(=O)N2CCN(C(=O)[C@H](Cc3ccccc3)NC(=O)c3ccco3)CC2)c1,2.5%,6.3%[57 µM],.,.,-26.2%,.
